PubChem BioAssay AID1159580 (chemical genetic matrix, 2015)
Among all 5,500 compounds or so, about 2,000 (36%) were called active. About 18% were inconclusive and are not listed. Rule as the data show it: active = normalized growth mostly below about 0.91 (no sharp cut-off); inconclusive = no clear call, values can overlap the other calls; inactive = mostly above about 0.92. The list shows a part of the results.

Experiment: chemical genetic growth profiling, strain panel (AID 1159580);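 also: tested at 20 µM; growth read once vehicle control cultures reached saturation at 30 °C; 1 = growth at the plate median or of vehicle wells; lower values mean less growth of the strain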
Conditions: S. cerevisiae deletion strains, growth OD

Measured: normalized growth

CC(C)=CCC/C(C)=C/CC/C(C)=C/CSc1ccccc1C(=O)O
active: locus YCL061C, strain MRC1 (second series), hits give low values 0.938 | locus YGR229C, strain SMI1, hits give low values 0.742 | locus YOR083W, strain WHI5 (second series), hits give low values 0.855
inactive: locus YAL013W, strain DEP1, hits give low values 0.944 | locus YAL040C, strain CLN3, hits give low values 1.04 | locus YDR363W, strain ESC2, hits give low values 0.896 | locus YER002W, strain NOP16, hits give low values 0.958 | locus YGR078C, strain PAC10, hits give low values 0.928 | locus YNL175C, strain NOP13, hits give low values 0.956 | locus YNL197C, strain WHI3, hits give low values 0.965 | locus YNL224C, strain SQS1, hits give low values 0.974

CC(=O)OC/C=C(\C)CC/C=C(\C)CC/C=C(\C)CC/C=C(\C)CC/C=C(\C)CC/C=C(\C)CC/C=C(\C)CC/C=C(\C)CCC=C(C)C
inactive: locus YAL021C, strain ccr4, hits give low values 0.991 | locus YAL026C, strain drs2, hits give low values 0.973 | locus YAL030W, strain snc1, hits give low values 0.977 | locus YBL061C, strain skt5, hits give low values 0.981 | locus YBR009C, strain hhf1, hits give low values 0.98 | locus YBR023C, strain chs3, hits give low values 0.991 | locus YBR171W, strain sec66, hits give low values 0.98 | locus YBR231C, strain swc5, hits give low values 0.992 | locus YBR279W, strain paf1, hits give low values 0.987 | locus YCL011C, strain gbp2, hits give low values 0.959 | locus YCL016C, strain dcc1, hits give low values 0.981 | locus YCL061C, strain MRC1, hits give low values 0.997 | locus YCL069W, strain vba3, hits give low values 1 | locus YCR088W, strain abp1, hits give low values 0.995 | locus YDL005C, strain med2, hits give low values 0.976 | locus YDL040C, strain nat1, hits give low values 0.998 | locus YDR001C, strain nth1, hits give low values 0.966 | locus YDR069C, strain doa4, hits give low values 0.978 | locus YDR137W, strain rgp1, hits give low values 0.984 | locus YDR159W, strain sac3, hits give low values 1.02 | locus YDR195W, strain ref2 0.984 | locus YDR297W, strain sur2, hits give low values 0.993 | locus YDR334W, strain swr1, hits give low values 0.943 | locus YDR335W, strain msn5, hits give low values 0.982 | locus YDR392W, strain spt3, hits give low values 0.976 | locus YEL003W, strain gim4, hits give low values 0.98 | locus YEL037C, strain rad23, hits give low values 0.976 | locus YEL061C, strain CIN8 (second series), hits give low values 0.973 | locus YER015W, strain faa2, hits give low values 0.971 | locus YER016W, strain bim1, hits give low values 0.99 | locus YER111C, strain swi4, hits give low values 0.984 | locus YER155C, strain BEM2 (second series), hits give low values 1 | locus YFR010W, strain ubp6, hits give low values 0.967 | locus YGL167C, strain pmr1, hits give low values 0.981 | locus YGL173C, strain kem1, hits give low values 0.974 | locus YGL227W, strain vid30, hits give low values 0.987 | locus YGL240W, strain doc1, hits give low values 1.01 | locus YGL253W, strain hxk2, hits give low values 0.964 | locus YHR013C, strain ard1, hits give low values 0.969 | locus YHR027C, strain rpn1, hits give low values 0.974 | locus YHR030C, strain SLT2, hits give low values 1.04 | locus YHR079C, strain IRE1, hits give low values 1.04 | locus YHR142W, strain chs7, hits give low values 0.917 | locus YJL092W, strain hpr5, hits give low values 0.985 | locus YJL095W, strain BCK1 (second series), hits give low values 0.987 | locus YJL095W, strain BCK1, hits give low values 1.02 | locus YJL115W, strain asf1, hits give low values 0.951 | locus YJL129C, strain trk1, hits give low values 0.931 | locus YJL154C, strain vps35, hits give low values 0.971 | locus YJL164C, strain tpk1, hits give low values 0.976 | locus YJL166W, strain qcr8, hits give low values 0.99 | locus YJL187C, strain SWE1, hits give low values 0.986 | locus YJR066W, strain TOR1, hits give low values 1.01 | locus YKL160W, strain elf1, hits give low values 0.98 | locus YKR026C, strain gcn3, hits give low values 0.988 | locus YKR091W, strain srl3, hits give low values 0.984 | locus YLL001W, strain dnm1, hits give low values 0.968 | locus YLL026W, hits give low values 0.974 | locus YLL041C, strain sdh2, hits give low values 0.991 | locus YLR027C, strain aat2, hits give low values 0.997 | locus YLR113W, strain HOG1, hits give low values 0.991 | locus YLR221C, strain rsa3, hits give low values 0.942 | locus YLR258W, strain gsy2, hits give low values 0.997 | locus YLR262C, strain YPT6 (second series), hits give low values 0.996 | locus YLR320W, strain mms22, hits give low values 0.991 | locus YLR342W, strain FKS1, hits give low values 0.99 | locus YLR357W, strain rsc2, hits give low values 0.987 | locus YLR370C, strain arc18, hits give low values 0.994 | locus YLR384C, strain iki3, hits give low values 0.985 | locus YML120C, strain ndi1, hits give low values 0.977 | locus YMR058W, strain fet3, hits give low values 0.984 | locus YMR125W, strain sto1, hits give low values 0.939 | locus YMR129W, hits give low values 0.982 | locus YMR205C, strain PFK2, hits give low values 0.958 | locus YMR231W, strain pep5, hits give low values 0.989 | locus YNL071W, strain lat1, hits give low values 0.987 | locus YNL183C, strain NPR1, hits give low values 1.01 | locus YNL209W, strain ssb2, hits give low values 1 | locus YNL248C, strain rpa49, hits give low values 0.964 | locus YNL322C, strain KRE1 (second series), hits give low values 0.97 | locus YNR049C, strain mso1, hits give low values 0.975 | locus YOR001W, strain rrp6, hits give low values 1 | locus YOR070C, strain gyp1, hits give low values 0.984 | locus YOR080W, strain dia2, hits give low values 0.978 | locus YOR083W, strain WHI5, hits give low values 0.97 | locus YOR106W, strain vam3, hits give low values 0.909 | locus YOR231W, strain MKK1, hits give low values 1.02 | locus YOR265W, strain rbl2, hits give low values 0.996 | locus YOR270C, strain vph1, hits give low values 0.879 | locus YOR290C, strain snf2, hits give low values 0.941 | locus YPL051W, strain arl3, hits give low values 1 | locus YPL078C, strain atp4, hits give low values 0.977 | locus YPL106C, strain sse1, hits give low values 0.997 | locus YPL240C, strain hsp82, hits give low values 0.968 | locus YPL256C, strain CLN2, hits give low values 1.02
